Compound activity: PubChem, several laboratories
HSF1 inh: HSF1 inhibition; AID 2098; actives 0.77% (n = 300,000); NIH3T3-HGL HSE-luciferase, MG132-induced, luminescence 8 h; stronger effect = lower value; activity change, negative = inhibition, % at 7.5 µM (by protocol);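 active = more than half of replicate wells show activity change below -50%, luminescence cut by over half; inconclusive = some wells, but at most half, below -50%; inactive = no replicate well below -50%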;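 also: luciferase reports HSF-1 transcriptional activity via heat shock element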
HSP90 refold inh: inhibitors of HSP90 luciferase refolding in rabbit reticulocyte lysate; inhibition, % at 5.6 µM; actives 0.91% (n = 290,000); luciferase refolding luminescence, 3 h;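 active = inhibition above the screen-wide mean plus 3 SD, computed separately per campaign, cut at about 16% in these data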;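 also: inhibitors lower the luminescence because luciferase stays unfolded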
Platelet DG rel: modulates dense granule release in human platelets. human platelet-rich plasma, SFLLRN dense granule ATP release, luminescence. inhibition, %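 (compounds screened at 7.5 µM in platelet-rich plasma)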. actives 0.22% (n = 300,000);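 active = mean replicate score, as percent of positive control, at or above 50; inconclusive = mean below 50 but at least one replicate at or above 50; inactive = mean and every replicate below 50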
dFosB act-1: enhances mouse delta FosB homodimer DNA binding; purified delta FosB, TAMRA-CDK5 oligo fluorescence polarization; percent of positive-control signal above neutral wells; actives 0.99% (n = 340,000); P13346; activation, % at 25 µM;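 active = mean activation above about 17%, with every replicate also reaching it, limit read from the data, passing the limit was not always enough; inconclusive = only one of the two conditions met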
Target sequence (P13346 whole entry, looked up): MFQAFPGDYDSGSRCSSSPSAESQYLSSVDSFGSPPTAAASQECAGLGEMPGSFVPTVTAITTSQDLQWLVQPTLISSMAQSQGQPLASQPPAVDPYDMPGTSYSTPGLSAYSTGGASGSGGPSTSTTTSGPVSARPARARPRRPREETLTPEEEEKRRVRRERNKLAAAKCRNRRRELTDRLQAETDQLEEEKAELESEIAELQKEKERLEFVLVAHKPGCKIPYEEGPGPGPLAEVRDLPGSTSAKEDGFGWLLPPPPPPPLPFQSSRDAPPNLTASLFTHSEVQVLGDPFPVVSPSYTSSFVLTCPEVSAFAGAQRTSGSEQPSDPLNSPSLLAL
HSF1 activator: increases HSF-1 driven luciferase reporter signal | NIH3T3-HGL HSF-1 luciferase reporter, MG132, 8 h; 100% = twice DMSO control signal | activation, % at 9 µM | actives 1.7% (n = 300,000);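 active = mean replicate activation of at least 50% with a set share of replicates each reaching 50%; inconclusive = only one of those two conditions met; inactive = mean below 50% and too few replicates reaching it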
MPTP inh: permeability transition pore inhibition | inhibition, % at 10 µM | actives 1.4% (n = 360,000) | isolated mouse mitochondria, Ca2+ swelling absorbance, 30 min | AID 602449;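 active = inhibition of 50% or more, scaled per plate between neutral and stimulator controls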
dFosB act-2: activators of mouse delta FosB homodimer DNA binding | purified delta FosB, TAMRA-CDK5 oligo fluorescence polarization; normalised: neutral wells 0, positive control 100 | 2,400 tested, under 10 active | activation, % at 24.9 µM | shares compounds with dFosB act-1 | AID 588690;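 active = highest replicate activation at or above 34% and every replicate reaching that threshold; inconclusive = meets only one of the two criteria; inactive = meets neither criterion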;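 also: higher polarization means more probe DNA bound by delta FosB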
Each line names hits and unclear results; the compound was inactive in the other large screens (follow-up assays come after a bar, where shown). Only some compounds are listed: those with a hit (about 4.9% of all), similar ones and a draw of the others.

COc1ccc(N2CCN(C(=O)c3ccc(CNS(=O)(=O)c4cc(C)ccc4C)cc3)CC2)cc1	none
Cc1nn2cc(-c3ccc(Cl)cc3)cnc2c1Cl	none
COc1ccc(Nc2nc(NN)nc(Nc3ccc(OC)cc3)n2)cc1	dFosB act-1 25 | dFosB act-2 inactive
O=C(COC(=O)c1cc(Br)ccc1O)NNC(=O)c1ccc(Cl)cc1	dFosB act-1 26 (no result: HSP90 refold inh) | dFosB act-2 inactive
CN(C)S(=O)(=O)c1ccc2nc(NC(=O)c3cccnc3)sc2c1	none
CC(=NNC(=S)Nc1ccc(C)cc1)c1ccccn1	none (no result: HSF1 inh, HSP90 refold inh, Platelet DG rel, HSF1 activator)
COc1ccccc1NS(=O)(=O)c1ccc(Cl)c(NC(=O)c2sc3cc(Cl)ccc3c2Cl)c1	none
CC(C)(C)c1nn2cnnc2n(/N=C/c2ccccc2)c1=O	none
COc1ccc(C(NC(C)=O)c2cc(Cl)c3cccnc3c2O)cc1OC (configuration not stated)	none
NC(Cc1ccc(F)cc1)c1csc(Nc2ccc(C(=O)c3ccccc3)cc2)n1 (configuration not stated)	none (no result: HSF1 inh, HSP90 refold inh, Platelet DG rel, dFosB act-1, HSF1 activator)
O=[N+]([O-])c1ccccc1OCCOc1ccccc1[N+](=O)[O-]	dFosB act-1 23 | dFosB act-2 inactive
CCN1CCCC1CNC(=O)c1cc(COc2ccc(C)c(C)c2)on1 (configuration not stated)	none
Cc1ccc(C(=O)Nc2ccc3c(c2)C(=O)NC3=O)cc1	HSF1 inh -57, dFosB act-1 35 | dFosB act-2 inactive
CCCC(=O)Nc1ccccc1-c1nnn(CC(=O)Nc2ccc(OCC)cc2)n1	dFosB act-1 41 | dFosB act-2 inactive
O=C1Nc2ccccc2-c2nnnn2C1N1CCCCC1 (configuration not stated)	none (no result: HSF1 inh, HSP90 refold inh, Platelet DG rel, dFosB act-1, HSF1 activator)
CCC1Oc2ccccc2N(CC(=O)NCc2cccs2)C1=O (configuration not stated)	none
Cc1ccc(NC(=O)C2CC(=O)Nc3nc4ccccc4n32)c(C)c1 (configuration not stated)	dFosB act-1 47 | dFosB act-2 inactive
Cc1ccc(CNC(=O)Cn2nnc(C(=O)Nc3cc(C)ccc3C)c2N)cc1	dFosB act-1 36 | dFosB act-2 inactive
O=C(Nc1cccnc1Cl)c1cc(-c2ccc(F)cc2)on1	dFosB act-1 83.6 | dFosB act-2 inactive
Cc1cc(N)nc(=O)n1C1CC(O)C(CO)O1 (configuration not stated)	none (no result: HSP90 refold inh, Platelet DG rel)
CS(=O)(=O)N(Cc1ccc(Cl)cc1)c1ccc(C(=O)N/N=C/c2cc3ccccc3nc2Cl)cc1	dFosB act-1 41 | dFosB act-2 inactive
O=C(NCc1ccco1)c1cccc(Br)c1	none
COc1ccc(C(=O)C(=O)N2CCN(c3ccccc3F)CC2)cc1	none (no result: HSF1 inh, HSP90 refold inh, Platelet DG rel, dFosB act-1, HSF1 activator)
Cc1nc(C(F)(F)F)ccc1C(=O)N1CCCC(C)(C(=O)O)C1 (configuration not stated)	none (no result: HSF1 inh, HSP90 refold inh, Platelet DG rel, dFosB act-1, HSF1 activator)
O=C(NC1CCCCC1)C1c2ccccc2OCC(=O)N1Cc1ccc2c(c1)OCO2 (configuration not stated)	none (no result: HSF1 inh, HSP90 refold inh, Platelet DG rel, dFosB act-1, HSF1 activator)
Cn1ncc2c(Nc3cccc(Cl)c3)nc(Nc3cccc(Cl)c3)nc21	dFosB act-1 31 | dFosB act-2 inactive
CC(=O)Nc1ccc(/C=N/NC(=O)CNC(=O)c2ccccc2)cc1	dFosB act-1 21 | dFosB act-2 inactive
COc1ccc2[nH]c3nc(SCc4nnc(-c5ccccc5)o4)nnc3c2c1	dFosB act-1 18.9 | dFosB act-2 inactive
CCOc1ccc2c(c1)C(N(CCN1CCOCC1)C(=O)Nc1ccccc1)CC(C)(C)O2 (configuration not stated)	none
COC(=O)[C@]1(C)N[C@H](c2ccc(SC3CCCCC3)c(OC)c2)[C@@H]2C(=O)N(C)C(=O)[C@@H]21	none (no result: HSP90 refold inh)
O=C(c1ccc2c(=O)n(Cc3ccc(Cl)cc3)c(=S)[nH]c2c1)N1CCOCC1	none
O=C(Cn1cnc2sc3c(c2c1=O)CCCC3)NCC(=O)Nc1c(F)cccc1F	dFosB act-1 32 | dFosB act-2 inactive
C=CCn1c(SCc2csc(-c3ccc(C)cc3)n2)nnc1-c1ccccc1OC	none
